# In PubChem BioAssay (EPA / NIEHS):
# Calls of active or inactive are those of the source. The calls were made as follows: active = hit-call score of the fitted dose curve at least 0.9, where 1 is the maximum; inactive = score below 0.9.
# Columns and labels:
# [1] = ATG_M_32_CIS: Attagene CIS-FACTORIAL HepG2 Assay for M32 Transcription Factor (Internal Marker) (AID 2282949); conditions: HepG2 Attagene cis-factorial M32 reporter, mRNA; actives raise or lower the signal;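 also: background control marker of the multiplexed CIS panel rather than a real target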
# Procedure, shortened: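 Transient MRTU transfection of HepG2; 24 h compound treatment; TriZol RNA, oligo(dT) RT, reporter PCR, 6-FAM primer extension, HpaI cut, CE. Gain/loss of signal vs DMSO.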
# [2] = ATG_M_06_CIS: Attagene CIS-FACTORIAL HepG2 Assay for M06 Transcription Factor (Internal Marker) (AID 2282950); conditions: HepG2 Attagene CIS-FACTORIAL M06 internal marker reporter; actives raise or lower the signal
# Procedure, shortened: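 Measured 24 h post-dosing in transiently transfected HepG2 cells, this internal-marker endpoint reports reporter mRNA via RT-PCR with fluorescent primer extension and capillary electrophoresis. DMSO served as negative control and baseline for bidirectional fitting.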
# [3] = molecular target: Hypoxia-inducible factor 1-alpha (Homo sapiens) (UniProt Q16665); assay: ATG_HIF1a_CIS: Attagene CIS-FACTORIAL HepG2 Assay for human Hypoxia Inducible Factor 1 (HIF1A) (AID 2282951); conditions: HepG2 Attagene cis-factorial HIF1a reporter transcription; actives raise or lower the signal
# Chain of Hypoxia-inducible factor 1-alpha (Homo sapiens) (Q16665 whole entry, looked up): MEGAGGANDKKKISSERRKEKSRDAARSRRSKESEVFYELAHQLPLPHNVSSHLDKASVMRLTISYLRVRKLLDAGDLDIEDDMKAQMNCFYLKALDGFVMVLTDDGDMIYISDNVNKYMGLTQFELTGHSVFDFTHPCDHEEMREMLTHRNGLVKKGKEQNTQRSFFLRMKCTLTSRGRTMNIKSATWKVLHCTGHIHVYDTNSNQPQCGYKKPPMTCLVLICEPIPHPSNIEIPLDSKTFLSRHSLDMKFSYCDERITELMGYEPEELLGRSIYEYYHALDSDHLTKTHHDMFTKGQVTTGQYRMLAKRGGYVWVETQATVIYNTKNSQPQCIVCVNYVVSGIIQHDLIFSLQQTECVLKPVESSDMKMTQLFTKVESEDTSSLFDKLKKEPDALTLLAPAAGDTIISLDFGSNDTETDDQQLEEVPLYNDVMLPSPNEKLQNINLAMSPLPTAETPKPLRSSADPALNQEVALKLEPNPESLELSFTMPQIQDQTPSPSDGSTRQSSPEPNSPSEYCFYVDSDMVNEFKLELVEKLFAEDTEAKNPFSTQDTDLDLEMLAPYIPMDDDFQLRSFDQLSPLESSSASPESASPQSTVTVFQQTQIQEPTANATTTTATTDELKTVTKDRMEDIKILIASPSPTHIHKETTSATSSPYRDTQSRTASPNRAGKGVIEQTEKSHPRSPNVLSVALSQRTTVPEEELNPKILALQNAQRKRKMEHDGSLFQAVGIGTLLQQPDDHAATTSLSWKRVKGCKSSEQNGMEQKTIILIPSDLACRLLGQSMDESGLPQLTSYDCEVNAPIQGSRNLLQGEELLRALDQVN
# Procedure, shortened: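 Measures endogenous transcription-factor activity through cis-regulated reporter mRNA in HepG2. Cells dosed 24 h; transcripts quantified by RT-PCR with 6-FAM-labelled products separated by capillary electrophoresis; DMSO serves as negative control.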
# [4] = molecular target: Hepatocyte nuclear factor 6 (Homo sapiens) (UniProt Q9UBC0); assay: ATG_HNF6_CIS: Attagene CIS-FACTORIAL HepG2 Assay for human Hepatocyte Nuclear Factor 6 (HNF6) (AID 2282952); conditions: HepG2 Attagene cis-factorial HNF6 reporter transcription; actives raise or lower the signal
# Chain of Hepatocyte nuclear factor 6 (Homo sapiens) (Q9UBC0 whole entry, looked up, the tested form may be a part): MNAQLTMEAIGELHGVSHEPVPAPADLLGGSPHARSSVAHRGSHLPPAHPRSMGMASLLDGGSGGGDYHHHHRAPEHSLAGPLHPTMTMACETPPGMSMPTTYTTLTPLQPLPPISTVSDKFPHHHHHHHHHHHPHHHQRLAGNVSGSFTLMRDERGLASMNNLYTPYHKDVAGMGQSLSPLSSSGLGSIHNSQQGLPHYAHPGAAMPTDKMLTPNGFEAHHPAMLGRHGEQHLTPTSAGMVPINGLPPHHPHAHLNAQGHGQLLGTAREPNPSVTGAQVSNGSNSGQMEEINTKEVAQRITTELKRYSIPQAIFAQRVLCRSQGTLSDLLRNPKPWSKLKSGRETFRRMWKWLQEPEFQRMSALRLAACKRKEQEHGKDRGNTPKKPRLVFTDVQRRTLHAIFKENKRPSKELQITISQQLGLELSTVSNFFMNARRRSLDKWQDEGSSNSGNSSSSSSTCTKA
# Procedure, shortened: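 First, HepG2 cells were transfected with the multiplexed cis reporter library and dosed with chemical for 24 h. Next, RNA was reverse-transcribed, PCR-amplified and fluorescently labelled. Finally, HpaI-digested fragments were read by capillary electrophoresis.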
# [5] = molecular target: Heat shock factor protein 1 (Homo sapiens) (UniProt Q00613); assay: ATG_HSE_CIS: Attagene CIS-FACTORIAL HepG2 Assay for human Heat Shock Transcription Factor 1 (HSE) (AID 2282953); conditions: HepG2 HSE cis-reporter, Attagene RNA transcription; actives raise or lower the signal
# Chain of Heat shock factor protein 1 (Homo sapiens) (Q00613 whole entry, looked up): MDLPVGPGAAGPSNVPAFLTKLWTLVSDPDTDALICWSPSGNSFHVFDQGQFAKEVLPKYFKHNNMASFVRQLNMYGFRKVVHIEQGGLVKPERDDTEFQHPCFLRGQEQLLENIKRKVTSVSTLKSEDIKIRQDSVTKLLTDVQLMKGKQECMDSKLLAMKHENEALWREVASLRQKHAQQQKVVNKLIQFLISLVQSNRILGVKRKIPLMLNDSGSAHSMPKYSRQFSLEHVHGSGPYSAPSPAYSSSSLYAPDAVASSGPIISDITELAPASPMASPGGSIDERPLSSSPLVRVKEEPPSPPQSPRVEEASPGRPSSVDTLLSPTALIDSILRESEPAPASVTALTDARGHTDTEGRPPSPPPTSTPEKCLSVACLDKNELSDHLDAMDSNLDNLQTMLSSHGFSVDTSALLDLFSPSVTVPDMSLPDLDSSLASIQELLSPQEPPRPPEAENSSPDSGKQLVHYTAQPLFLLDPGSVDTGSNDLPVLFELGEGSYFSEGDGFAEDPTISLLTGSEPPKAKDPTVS
# Procedure, shortened: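 Reporter mRNA induction in HepG2 is measured 24 h after dosing, using transiently transfected multiplexed cis-regulated reporter units. Signal comes from capillary electrophoresis of labelled RT-PCR products, with DMSO as negative control.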
# [6] = ATG_MRE_CIS: Attagene CIS-FACTORIAL HepG2 Assay for human Metal Responsive Element (MRE) (AID 2282954); conditions: HepG2 MRE cis-reporter transcription, Attagene multiplex; actives raise or lower the signal
# Procedure, shortened: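 Multiplexed cis-reporter assay in human HepG2 liver cells, 24 h incubation with test chemical. Reporter transcripts measured by RT-PCR and capillary electrophoresis; values from bidirectional curve fitting versus DMSO.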
# [7] = ATG_PBREM_CIS: Attagene CIS-FACTORIAL HepG2 Assay for human Phenobarbital-responsive Enhancer Module (PBREM) (AID 2282955); conditions: HepG2 PBREM cis-reporter, Attagene multiplexed transcription; actives raise or lower the signal
# Procedure, shortened: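 Fluorescence of labelled reporter cDNA fragments, resolved by capillary electrophoresis, gives mRNA induction in transfected HepG2 cells treated for 24 h; DMSO serves as negative control and baseline.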
# [8] = molecular target: Paired box protein Pax-6 (Homo sapiens) (UniProt P26367); assay: ATG_Pax6_CIS: Attagene CIS-FACTORIAL HepG2 Assay for human Paired Box 6 (PAX6) (AID 2282956); conditions: HepG2 CIS-FACTORIAL PAX6 reporter transcription, RNA readout; actives raise or lower the signal
# Chain of Paired box protein Pax-6 (Homo sapiens) (P26367 whole entry, looked up): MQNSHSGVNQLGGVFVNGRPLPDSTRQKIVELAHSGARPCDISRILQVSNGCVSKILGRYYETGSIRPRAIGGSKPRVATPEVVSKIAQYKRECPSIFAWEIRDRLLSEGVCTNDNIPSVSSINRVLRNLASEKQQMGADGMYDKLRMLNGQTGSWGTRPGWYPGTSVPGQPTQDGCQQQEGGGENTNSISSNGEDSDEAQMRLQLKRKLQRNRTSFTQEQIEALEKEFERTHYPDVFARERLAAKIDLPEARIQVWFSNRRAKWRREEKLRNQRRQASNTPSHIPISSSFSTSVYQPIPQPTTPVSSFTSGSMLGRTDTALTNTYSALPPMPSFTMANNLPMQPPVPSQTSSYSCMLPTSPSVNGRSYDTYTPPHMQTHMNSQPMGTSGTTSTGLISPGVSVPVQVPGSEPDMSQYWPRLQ
# Procedure, shortened: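 Readout: reporter transcript fluorescence after RT-PCR and capillary electrophoresis. Cells: HepG2, transiently transfected with cis-regulated MRTUs. Exposure 24 h. Gain or loss of signal fitted bidirectionally relative to DMSO.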
# [9] = ATG_PXRE_CIS: Attagene CIS-FACTORIAL HepG2 Assay for human Pregnane X Receptor Element (PXRE) (AID 2282957); conditions: HepG2 Attagene CIS-FACTORIAL PXRE reporter, mRNA; actives raise or lower the signal
# Procedure, shortened: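 After a 24 h chemical incubation, total RNA from transfected HepG2 cells was reverse-transcribed and reporter cDNA amplified, FAM-labeled, HpaI-digested and sized by capillary electrophoresis. DMSO served as baseline for bidirectional curve fitting.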
# [10] = ATG_PPRE_CIS: Attagene CIS-FACTORIAL HepG2 Assay for human Peroxisome Proliferator-activated Response Element (PPRE) (AID 2282958); conditions: HepG2 PPRE cis-element reporter, Attagene transcription factor profiling; actives raise or lower the signal
# Procedure, shortened: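 Cells are first transfected transiently with the multiplexed reporter library, then dosed for 24 h. Total RNA is reverse-transcribed, amplified, fluorescently end-labeled and HpaI-cut before capillary electrophoresis; activity is fitted bidirectionally against DMSO controls.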
# [11] = ATG_RORE_CIS: Attagene CIS-FACTORIAL HepG2 Assay for human RAR-related Orphan Receptor Element (RORE) (AID 2282959); conditions: HepG2 Attagene cis-factorial RORE reporter, mRNA; actives raise or lower the signal
# Procedure, shortened: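 Cells were HepG2 carrying transfected cis-regulated reporter constructs, dosed for 24 hours. Total RNA was reverse-transcribed and reporter cDNA amplified, fluorescently labeled and sized by capillary electrophoresis. Activity was fitted bidirectionally relative to DMSO.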
# [12] = ATG_Sox_CIS: Attagene CIS-FACTORIAL HepG2 Assay for human SRY-box transcription factor (SOX) (AID 2282960); conditions: HepG2 Attagene cis-factorial SOX reporter, mRNA; actives raise or lower the signal
# Procedure, shortened: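 Transient MRTU transfection of HepG2; 24 h compound incubation; TriZol RNA, oligo(dT) RT, PCR, 6-FAM primer extension, HpaI cut, CE. Bidirectional fit, DMSO = baseline.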
# [13] = molecular target: Transcription factor Sp1 (Homo sapiens) (UniProt P08047); assay: ATG_Sp1_CIS: Attagene CIS-FACTORIAL HepG2 Assay for human Specificity Protein 1 (Sp1) (AID 2282961); conditions: HepG2 Sp1 cis-reporter transcription, actives raise or lower the signal
# Chain of Transcription factor Sp1 (Homo sapiens) (P08047 whole entry, looked up): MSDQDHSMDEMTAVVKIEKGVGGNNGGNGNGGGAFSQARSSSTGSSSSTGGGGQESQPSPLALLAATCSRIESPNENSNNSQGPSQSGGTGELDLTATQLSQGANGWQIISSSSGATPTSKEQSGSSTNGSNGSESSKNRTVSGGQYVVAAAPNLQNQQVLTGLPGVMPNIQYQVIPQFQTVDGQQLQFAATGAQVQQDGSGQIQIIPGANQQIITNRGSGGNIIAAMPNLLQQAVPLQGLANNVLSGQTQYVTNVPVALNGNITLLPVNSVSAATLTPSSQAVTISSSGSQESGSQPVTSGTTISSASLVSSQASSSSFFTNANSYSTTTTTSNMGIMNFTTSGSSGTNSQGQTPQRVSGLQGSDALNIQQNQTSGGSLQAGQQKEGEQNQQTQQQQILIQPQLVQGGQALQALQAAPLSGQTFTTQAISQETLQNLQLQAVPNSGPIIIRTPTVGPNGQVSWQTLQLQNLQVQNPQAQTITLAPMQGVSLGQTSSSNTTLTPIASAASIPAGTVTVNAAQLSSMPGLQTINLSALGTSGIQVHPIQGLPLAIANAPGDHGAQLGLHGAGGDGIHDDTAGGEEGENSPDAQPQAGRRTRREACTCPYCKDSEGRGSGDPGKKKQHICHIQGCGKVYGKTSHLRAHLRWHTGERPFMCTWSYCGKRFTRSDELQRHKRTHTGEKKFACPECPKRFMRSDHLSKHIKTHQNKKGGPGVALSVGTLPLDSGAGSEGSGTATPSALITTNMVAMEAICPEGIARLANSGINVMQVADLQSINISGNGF
# Procedure, shortened: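 Endogenous Sp1 activity was gauged in human liver HepG2 cells bearing transfected reporter units under a cis-regulating promoter. After 24 h dosing, reporter mRNA was quantified by RT-PCR with capillary electrophoresis, and activity fitted bidirectionally versus DMSO.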
# [14] = ATG_SREBP_CIS: Attagene CIS-FACTORIAL HepG2 Assay for human Sterol Regulatory Element Binding (SREBP) (AID 2282962); conditions: HepG2 Attagene cis-factorial SREBP reporter, mRNA; actives raise or lower the signal
# Procedure, shortened: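 Readout: fluorescent reporter-transcript peaks resolved by capillary electrophoresis after RT-PCR. Cells were human HepG2 carrying transfected cis-promoter reporter constructs, dosed for 24 h. Gain or loss of signal was fitted against DMSO controls.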
# [15] = molecular target: Signal transducer and activator of transcription 3 (Homo sapiens) (UniProt P40763); assay: ATG_STAT3_CIS: Attagene CIS-FACTORIAL HepG2 Assay for human Signal Transducer and Activator of Transcription 3 (STAT3) (AID 2282963); conditions: HepG2, Attagene cis-factorial STAT3 reporter transcription; actives raise or lower the signal
# Chain of Signal transducer and activator of transcription 3 (Homo sapiens) (P40763 whole entry, looked up): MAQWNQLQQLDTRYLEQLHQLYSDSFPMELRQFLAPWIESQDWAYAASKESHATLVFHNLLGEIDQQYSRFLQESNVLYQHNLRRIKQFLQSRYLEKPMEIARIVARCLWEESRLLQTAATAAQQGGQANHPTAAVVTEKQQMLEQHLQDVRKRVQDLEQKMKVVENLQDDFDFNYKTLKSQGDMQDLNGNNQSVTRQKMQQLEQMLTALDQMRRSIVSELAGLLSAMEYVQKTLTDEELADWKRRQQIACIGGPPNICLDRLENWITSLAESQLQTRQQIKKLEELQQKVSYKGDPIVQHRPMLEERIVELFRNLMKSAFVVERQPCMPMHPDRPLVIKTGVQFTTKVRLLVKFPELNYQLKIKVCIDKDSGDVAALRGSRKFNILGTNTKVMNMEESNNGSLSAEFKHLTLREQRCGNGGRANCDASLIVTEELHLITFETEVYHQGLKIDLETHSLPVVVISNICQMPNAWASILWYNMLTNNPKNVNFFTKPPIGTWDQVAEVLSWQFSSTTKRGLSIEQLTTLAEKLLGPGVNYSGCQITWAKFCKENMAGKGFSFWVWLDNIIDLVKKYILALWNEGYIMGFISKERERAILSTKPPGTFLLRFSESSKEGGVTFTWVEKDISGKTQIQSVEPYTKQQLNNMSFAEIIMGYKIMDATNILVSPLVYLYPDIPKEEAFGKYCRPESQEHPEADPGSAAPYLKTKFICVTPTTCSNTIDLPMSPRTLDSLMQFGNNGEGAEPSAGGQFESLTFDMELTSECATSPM
# Procedure, shortened: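 Cis-factorial format: endogenous transcription factors in HepG2 drive transfected reporter units. After 24 h treatment, reporter RNA was reverse-transcribed, amplified, FAM-labelled and HpaI-digested before CE analysis; activity scored in both directions against DMSO.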
# [16] = ATG_TA_CIS: Attagene CIS-FACTORIAL HepG2 Assay for human TA Basal Promoter (AID 2282964); conditions: HepG2 Attagene CIS-factorial TA basal promoter reporter; actives raise or lower the signal
# Procedure, shortened: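 Cis-factorial format in HepG2: reporters report endogenous factors, not chimeric Gal4 fusions. After 24 h treatment, reporter transcripts were measured by RT-PCR-capillary electrophoresis fluorescence, analysed bidirectionally versus DMSO.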
# [17] = ATG_TCF_b_cat_CIS: Attagene CIS-FACTORIAL HepG2 Assay for human T-Cell-Factor with beta-catenin (TCF/b-cat) (AID 2282965); conditions: HepG2 TCF/beta-catenin cis-reporter transcription, actives raise or lower the signal
# Procedure, shortened: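 Endogenous TCF/LEF activity read as reporter transcript level via RT-PCR and capillary electrophoresis fluorescence in transfected HepG2, 24 h exposure; gain or loss of signal fitted against DMSO controls.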
# [18] = ATG_VDRE_CIS: Attagene CIS-FACTORIAL HepG2 Assay for human Vitamin D Receptor Element (VDRE) (AID 2282968); conditions: HepG2 VDRE cis-reporter transcription, actives raise or lower the signal
# Procedure, shortened: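 Measures endogenous factor activity through cis-element-driven reporter transcripts in transiently transfected HepG2. Cells are treated 24 h; reporter mRNA is quantified by RT-PCR and capillary electrophoresis; fitting is bidirectional.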
# [19] = ATG_TAL_CIS: Attagene CIS-FACTORIAL HepG2 Assay for human TAL Basal Promoter (AID 2282966); conditions: HepG2 Attagene cis-factorial TAL promoter reporter; actives raise or lower the signal;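 also: background control endpoint measuring basal TAL promoter reporter mRNA not a specific factor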
# Procedure, shortened: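 Basal-promoter background-control endpoint from a multiplexed HepG2 reporter panel. Cells were exposed 24 h, then reporter mRNA was read by RT-PCR/CE fluorescence and fitted in both directions relative to DMSO.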
# [20] = ATG_TGFb_CIS: Attagene CIS-FACTORIAL HepG2 Assay for human Transforming Growth Factor (TGF) (AID 2282967); conditions: HepG2 Attagene CIS TGFb reporter, mRNA transcription; actives raise or lower the signal
# Procedure, shortened: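 Multiplexed cis-reporter HepG2 system, 24 h treatment; mRNA induction read by fluorescence after RT-PCR and CE; DMSO negative control, bidirectional curve fitting.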
smiles,measurement,setting,value
CCCCCCCCCCCCBr,outcome,[1],inactive
same,outcome,[2],inactive
same,outcome,[3],inactive
same,outcome,[4],inactive
same,outcome,[5],inactive
same,outcome,[6],inactive
same,outcome,[7],inactive
same,outcome,[8],inactive
same,outcome,[9],inactive
same,outcome,[10],inactive
same,outcome,[11],inactive
same,outcome,[12],inactive
same,outcome,[13],inactive
same,outcome,[14],inactive
same,outcome,[15],inactive
same,outcome,[16],inactive
same,outcome,[17],inactive
same,outcome,[18],inactive
Clc1cccc(Cl)c1Cl,outcome,[1],inactive
same,outcome,[2],inactive
same,outcome,[3],inactive
same,outcome,[4],inactive
same,outcome,[5],inactive
same,outcome,[6],inactive
same,outcome,[7],inactive
same,outcome,[8],inactive
same,outcome,[9],inactive
same,outcome,[10],inactive
same,outcome,[11],inactive
same,outcome,[12],inactive
same,outcome,[13],inactive
same,outcome,[14],inactive
same,outcome,[15],inactive
same,outcome,[16],inactive
same,outcome,[17],inactive
same,outcome,[18],inactive
CC(C)=CC1C(C(=O)OCc2cccc(Oc3ccccc3)c2)C1(C)C (stereo unspecified),outcome,[1],inactive
same,outcome,[2],inactive
same,outcome,[3],inactive
same,outcome,[4],inactive
same,outcome,[5],inactive
same,outcome,[6],inactive
same,outcome,[7],inactive
same,outcome,[8],inactive
same,AC50,[9],3.43 µM (active)
same,outcome,[11],inactive
same,outcome,[12],inactive
same,outcome,[13],inactive
same,outcome,[14],inactive
same,outcome,[15],inactive
same,outcome,[16],inactive
same,outcome,[17],inactive
same,outcome,[19],inactive
same,outcome,[20],inactive
same,outcome,[18],inactive
O=C(CCl)Nc1ccccc1,AC50,[1],134 µM (active)
same,outcome,[2],inactive
same,AC50,[3],69.2 µM (active)
same,outcome,[4],inactive
same,AC50,[5],49 µM (active)
same,AC50,[6],56.4 µM (active)
same,outcome,[7],inactive
same,AC50,[9],33.4 µM (active)
same,AC50,[10],3.66 µM (active)
same,outcome,[11],inactive
same,AC50,[12],32.9 µM (active)
same,AC50,[13],25.8 µM (active)
same,AC50,[14],6.32 µM (active)
same,outcome,[15],inactive
same,outcome,[16],inactive
same,outcome,[17],inactive
same,outcome,[19],inactive
same,outcome,[20],inactive
same,AC50,[18],43.7 µM (active)
C=C(C)C(=O)OCC(CC)CCCC (stereo unspecified),outcome,[1],inactive
same,outcome,[2],inactive
same,outcome,[3],inactive
same,outcome,[4],inactive
same,outcome,[5],inactive
same,outcome,[6],inactive
same,outcome,[8],inactive
same,outcome,[9],inactive
same,outcome,[11],inactive
same,outcome,[12],inactive
same,outcome,[13],inactive
same,outcome,[14],inactive
same,outcome,[15],inactive
same,outcome,[16],inactive
same,outcome,[17],inactive
same,outcome,[19],inactive
same,outcome,[20],inactive
same,outcome,[18],inactive
CCOC(=O)c1ccccc1S(=O)(=O)NC(=O)Nc1nc(Cl)cc(OC)n1,outcome,[1],inactive
same,outcome,[2],inactive
same,outcome,[3],inactive
same,outcome,[4],inactive
same,outcome,[5],inactive
same,outcome,[6],inactive
same,outcome,[7],inactive
same,AC50,[9],5.49 µM (active)
same,outcome,[10],inactive
same,outcome,[11],inactive
same,outcome,[12],inactive
same,outcome,[13],inactive
same,outcome,[14],inactive
same,outcome,[15],inactive
same,outcome,[16],inactive
same,outcome,[17],inactive
same,outcome,[18],inactive
O=C(O)COc1cc(Cl)c(Cl)cc1Cl,outcome,[1],inactive
same,outcome,[2],inactive
same,outcome,[3],inactive
same,outcome,[4],inactive
same,outcome,[5],inactive
same,outcome,[6],inactive
same,outcome,[8],inactive
same,outcome,[9],inactive
same,AC50,[10],33.5 µM (active)
same,outcome,[11],inactive
same,outcome,[12],inactive
same,outcome,[13],inactive
same,outcome,[14],inactive
same,outcome,[15],inactive
same,outcome,[16],inactive
same,outcome,[19],inactive
same,outcome,[20],inactive
same,outcome,[18],inactive
Brc1c(Br)c(Br)c(Oc2c(Br)c(Br)c(Br)c(Br)c2Br)c(Br)c1Br,outcome,[1],inactive
same,outcome,[2],inactive
same,outcome,[3],inactive
same,outcome,[4],inactive
same,outcome,[5],inactive
same,outcome,[6],inactive
same,outcome,[7],inactive
same,outcome,[9],inactive
same,outcome,[10],inactive
same,outcome,[11],inactive
same,outcome,[12],inactive
same,outcome,[13],inactive
same,outcome,[14],inactive
same,outcome,[15],inactive
same,outcome,[16],inactive
same,outcome,[17],inactive
same,outcome,[19],inactive
same,outcome,[20],inactive
same,outcome,[18],inactive
